Screening data (PubChem)
Rows were chosen to be rich in hits. Some 8.1% of all compounds tested hit in one or more screens of this group.
ELG1 repair inh – inhibitors of ELG1-dependent DNA repair in HEK293T cells | HEK293T ELG1-luciferase reporter, luminescence, 16 h; DNA damage induced by 5-fluorouridine | Potency, µM (top dose mostly 46.1 µM), inactives show at the highest dose activity change, negative = inhibition, actives largely listed as inhibitors | 330,000 compounds, 2.3% hits | AID 504467; also: % is scaled to controls: 0 for no effect and ±100 for the full control effect; nearly all actives have a fitted effect of over 55% in size
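Quantitative HTS, concentration-response format. 2,000 cells/well co-treated with 5-fluorouridine and compound, 16 hr in 5% CO2 at 37 °C; ONE-Glo luminescence read after 30 min.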
MCF10A rerep – DNA re-replication induction in MCF 10a cells; MCF 10A DNA re-replication, Hoechst nuclear intensity, 48 h; Potency, µM (doses to about 46.1 µM), without a hit: at the highest dose activity, positive = re-replication, most hits filed as activators; 350,000 compounds, 2.9% hits; AID 624296; also: % of control where 0% means no effect; nearly all actives have a fitted effect of over 50% in size
SW480 rereplic – inducers of DNA re-replication in SW480 colon cancer cells; SW480 DNA re-replication, Hoechst DNA content imaging, 48 h; Potency, µM (highest dose often 46.1 µM), for the others: top-dose re-replication activation, most hits filed as activators; 340,000 compounds, 1.8% hits; AID 624297; also: % of control where 0% means no effect; nearly all actives have a fitted effect of over 55% in size
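Hoechst fluorescence of nuclei (405 nm excitation, 500-530 nm emission) measured by plate-scanning imager after 48 hr compound exposure at 37 C; re-replication scored as increased number of nuclei with elevated intensity.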
KB-V1 cytotox – kills drug-selected multidrug resistant KB-V1 cells. Potency, µM (top dose mostly 46.1 µM), usual class: cytotoxic. 400,000 compounds, 3.4% hits. AID 1347076. KB-V1 MDR cells viability, CellTiter-Glo, 72 h; also: % is scaled to controls: 0 for no effect and ±100 for the full control effect; nearly all actives have a fitted effect of over 60% in size
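Drug-selected KB-V1 cells, grown in DMEM lacking phenol red with 10% FBS, receive compound titrations; after three days at 37 degrees C, surviving cell ATP is quantified by CellTiter-Glo luminescence and responses normalized and curve-fitted.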
KB-3-1 tox – kills parental KB-3-1 adenocarcinoma cells | KB-3-1 viability, CellTiter-Glo ATP luminescence, 72 h | Potency, µM (top dose mostly 46.1 µM), actives largely listed as cytotoxic | 400,000 compounds, 1.4% hits | AID 1347075; also: % is scaled to controls: 0 for no effect and ±100 for the full control effect; nearly all actives have a fitted effect of over 60% in size
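KB-3-1 parental drug-naive adenocarcinoma cells in DMEM/10% FBS, incubated 72 h at 37 C with pin-transferred compounds across a concentration series. Viability by CellTiter-Glo luminescence; concentration-response curves fitted after normalization.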
* hit, by the source's call; i = inactive; ? = inconclusive; / = no result shown; [ ] = dose if it differs, or a comment. Calls follow the shape of the dose curve; as a rule, active = well fitted curve in the direction sought with a large enough effect; inconclusive = small, poorly fitted or top-dose-only effect, or another doubt; inactive = no such curve, though single readings can be large; an effect the other way counts as inactive or inconclusive. Potency is read from the fitted curve at half-maximal effect.

SMILES	ELG1 repair inh	MCF10A rerep	SW480 rereplic	KB-V1 cytotox	KB-3-1 tox
C=CCn1c(SCC(=O)Nc2ccccc2C)nc2sc(C)c(C)c2c1=O	-12%	?	?	?	i
COC[C@H](NS(=O)(=O)c1ccc(Br)cc1F)[C@@H](O)c1ccccc1	/	/	/	i	i
CC(C)(C)OC(=O)N1CCC(c2nnc(SCc3ccccc3Cl)o2)CC1	/	/	/	9.2µM*	i
COc1cccc(-c2cnc3c(NC=O)cc(-c4cccc(NC(C)=O)c4)cn23)c1	/	/	/	?	i
Cc1nnc(SC(C)C(=O)NC2CCCc3ccccc32)n1-c1ccccc1 (stereo not given)	5%	-2%	0%	?	?
COc1ccc(Cl)cc1S(=O)(=O)N1CCC(C(=O)N2CCOCC2)CC1	-1%	-4%	-1%	i	i
Cc1cc(C)c(C)c(S(=O)(=O)N2CCC(C(=O)NCC(c3ccccc3)N(C)C)CC2)c1C (stereo not given)	-13%	?	177%	i	i
CC1=CC(C)(C)N(C(=O)CSc2nnc(-c3ccc(C)cc3)o2)c2ccc(C)cc21	-9%	?	16%	8.2µM*	?
Cn1c(-c2ccc(F)cc2)cc2onc(-c3c(F)cccc3Cl)c2c1=O	?	2.3µM*	-2%	i	i
CC(C)CNc1nc2c(c(=O)n(C)c(=O)n2C)n1Cc1cccc(Br)c1	?	-16%	-1%	i	i
CCOC(=O)c1[nH]c(C)c(C(=O)N2CCN(c3cccc(Cl)c3)CC2)c1C	?	5%	-3%	13µM*	i
COCCCNC(=S)Nc1cc2oc3ccccc3c2cc1OC	-6%	9.2µM*	12µM*	?	?
COC(=O)C1=CN(c2ccc(OC)cc2)C(N)=C(C#N)C1c1cccc2ccccc12 (stereo not given)	/	/	/	?	18µM*
COC(=O)c1cc(-c2ccc3c(c2)OCO3)nc2ccccc12	-19%	?	19%	i	i
CC(C)(CN1CCNCC1)NS(=O)(=O)c1ccc(Cl)cc1	11%	12µM*	4%	i	21µM*
Cc1nc2c(c(=O)n1CCC1=CCCCC1)c1nc3ccccc3nc1n2/N=C/c1ccco1	5.2µM*	?	10%	?	i
CCOc1cccc(-c2nnc3sc(-c4cc(OC)c(OC)cc4OC)nn23)c1	-2%	/	/	/	/
COc1cc2[nH]c(=S)n(CC3CCCO3)c(=O)c2cc1OC (stereo not given)	4%	-11%	-8%	i	i
CC(C)n1cc(CN2CCCC(C(=O)Nc3cccc(-c4cc5ccccc5[nH]4)c3)C2)cn1 (stereo not given)	?	16µM*	?	?	?
O=C(COc1ccccc1)Nc1ccc(S(=O)(=O)N2CCCCCC2)cc1	-25%	13%	3%	16µM*	i
CC1(C(=O)NCc2cccnc2)CCN1C(=O)Cc1cccs1 (stereo not given)	/	/	/	i	i
CN1CCCN(c2ncnc3scc(-c4ccc(F)cc4)c23)CC1	10%	-1%	-24%	i	i
CS(=O)(=O)c1ccc(NC(=O)COc2ccccc2C(=O)Nc2ccccc2)cc1	/	/	/	i	i
CC1(c2ccc3noc(-c4ccccc4)c3c2)OCCO1	?	-2%	0%	i	i
O=C(Cc1ccccc1)CC(CC(=O)c1ccccc1)c1ccccc1 (stereo not given)	/	/	/	i	i
SMILES	ELG1 repair inh	MCF10A rerep	SW480 rereplic	KB-V1 cytotox	KB-3-1 tox
Nc1ccccc1SCC(=O)Nc1ccc2c(c1)OCCO2	?	28%	?	i	i
CCCCOc1ccc(-c2cc(C(=O)NNC(=S)NCC)c3ccccc3n2)cc1	?	41%	4%	6.5µM*	7.3µM*
CCOc1ccc(/C=C/C(=O)Oc2ccc(OC)cc2)cc1	-4%	5%	15µM*	?	i
COc1cc(CN2CCN(S(=O)(=O)c3ccc(NC(C)=O)cc3)CC2)cc(OC)c1OC	/	/	/	i	i
CCOC(=O)c1sc(NNC(=O)c2ccc(C)cc2)nc1C	-29%	26µM*	-11%	i	i
COc1ccc(NC(=O)N2CCCC(C(=O)NCCc3ccccc3)C2)cc1 (stereo not given)	?	13%	2%	23µM*	i
CC1Sc2ccc(S(=O)(=O)N3CCC(C(=O)Nc4ccc(Cl)cc4)CC3)cc2NC1=O (stereo not given)	4.6µM*	?	7%	?	?
CCn1c(SCC(=O)N2CCN(c3ccc(Cl)cc3)CC2)nc2ccccc2c1=O	0%	24%	-3%	2.6µM*	i
O=C(NC1CCCC1)c1cnn(-c2ccc(F)cc2F)c1C1CCNCC1	/	/	/	?	i
N=c1ccn(Cc2ccccc2Cl)cc1	-16%	4%	2%	?	?
COCC(C)OC(=O)C(C#N)c1nc2ccccc2nc1N1CCN(Cc2ccccc2)CC1 (stereo not given)	21µM*	1%	15%	?	i
CCC(=O)Nc1cccc(NC(=O)c2ccc(C)c([N+](=O)[O-])c2)c1	0%	22%	1%	15µM*	i
Cc1ccc(C(=O)Nc2ccc(Cc3ccncc3)cc2)cc1[N+](=O)[O-]	?	15%	-3%	5.8µM*	?
O=C(NCC(c1cccs1)N1CCOCC1)c1ccccc1NS(=O)(=O)c1ccc(Cl)c([N+](=O)[O-])c1 (stereo not given)	?	15µM*	-4%	?	i
COc1ccc(-n2nc3cc(C)c(NC(=S)NC(=O)c4ccccc4C)cc3n2)cc1	?	3.7µM*	11%	i	i
COc1ccc(C(=O)NCC(=O)N=Nc2c(O)n(Cc3ccccc3)c3ccccc23)cc1OC	?	0%	-7%	i	i
O=C(NC(Cc1nn[nH]n1)C(=O)OCc1ccccc1)OCc1ccccc1 (stereo not given)	/	/	/	i	i
CCN(CC)c1ccc(/C=C/c2cc(Cl)nc3ccccc23)cc1	/	/	/	i	i
O=C(COC(=O)/C=C/c1cccc(Br)c1)Nc1ccc(Cl)cn1	/	/	/	i	i
COc1ccc(F)cc1-c1cc(NC=O)c2ncc(-c3cc(OC)c(OC)c(OC)c3)n2c1	/	/	/	6.5µM*	?
Nc1ccccc1C(=O)NNc1ncc(C(F)(F)F)cc1Cl	28%	15µM*	5.8µM*	?	i
COCCCNC(=S)N1CCCN(c2nc3cc(C)c(C)cc3cc2C#N)CC1	?	18µM*	?	i	i
COc1ccc(CNC(=O)C2CC(c3ccccc3C(F)(F)F)=NO2)cc1 (stereo not given)	19%	-13%	19%[9.22 µM]	i	i
